Assay results: PubChem BioAssay AID488969 (Vanderbilt High Throughput Screening Facility, 2010)
The full ranking holds about 110,000 compounds; the median of “z-score” is about -0.1, and the highest 2% start at about 2. The sample as a whole holds a higher share of the highest values than the screen did. Active and inactive are the calls of the source.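 The calls were made as follows: active = z-score in the third read window above 3 or below -3; inactive = the rest.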

The compounds below were run against Metabotropic glutamate receptor 8 (Rattus norvegicus) (UniProt P70579) (assay: mGluR8 Gi/Go-coupled signaling modulation – cell-based, rat, thallium flux, HTS, primary screen (AID 488969)). Details: HEK293 rat mGluR8, GIRK (G protein-gated inwardly rectifying potassium channel) thallium flux, FluoZin2; at 10 µM; stronger effect = higher value; submaximal glutamate (EC20) added with thallium.
Sequence of Metabotropic glutamate receptor 8 (Rattus norvegicus) (P70579 whole entry, looked up): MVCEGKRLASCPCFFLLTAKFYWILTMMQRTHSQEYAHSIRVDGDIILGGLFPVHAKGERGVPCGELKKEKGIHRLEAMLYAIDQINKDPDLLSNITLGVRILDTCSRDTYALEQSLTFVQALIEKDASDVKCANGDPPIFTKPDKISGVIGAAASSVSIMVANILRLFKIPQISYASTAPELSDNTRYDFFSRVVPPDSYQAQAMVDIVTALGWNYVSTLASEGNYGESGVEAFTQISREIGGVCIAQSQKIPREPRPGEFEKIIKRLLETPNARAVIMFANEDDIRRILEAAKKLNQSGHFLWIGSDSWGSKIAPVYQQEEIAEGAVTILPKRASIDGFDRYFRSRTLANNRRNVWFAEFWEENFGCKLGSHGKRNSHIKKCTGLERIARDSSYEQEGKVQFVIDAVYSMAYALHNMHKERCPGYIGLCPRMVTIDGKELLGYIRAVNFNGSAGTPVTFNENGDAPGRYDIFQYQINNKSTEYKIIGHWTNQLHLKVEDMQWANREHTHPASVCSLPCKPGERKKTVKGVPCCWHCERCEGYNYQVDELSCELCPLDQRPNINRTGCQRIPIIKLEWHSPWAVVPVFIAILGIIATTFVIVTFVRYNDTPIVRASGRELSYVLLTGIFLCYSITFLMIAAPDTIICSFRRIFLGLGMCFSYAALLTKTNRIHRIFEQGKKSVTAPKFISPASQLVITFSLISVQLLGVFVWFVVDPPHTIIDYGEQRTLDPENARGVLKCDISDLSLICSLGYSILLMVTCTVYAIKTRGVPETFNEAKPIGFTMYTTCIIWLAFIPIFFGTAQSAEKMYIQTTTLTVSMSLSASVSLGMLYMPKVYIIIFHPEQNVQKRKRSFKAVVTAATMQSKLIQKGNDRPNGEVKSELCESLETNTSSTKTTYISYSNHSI

Row | Structure (SMILES) | z-score
1 | S=c1[nH]nc(Cc2sc(-c3ccccc3)nc2-c2ccccc2)o1 | 0.186
2 | CCOC(=O)C1=C(CSc2nc(-c3ccccc3)ccc2C#N)OC(N)=C(C#N)C1c1ccccc1 (stereo not given) | 2.03
3 | CC(C)OCCCn1c(=S)[nH]c2cc3c(cc2c1=O)OCO3 | 6.19 (active)
4 | CC1=C(CC/C(C)=N/NC(N)=S)C(C)(C)CCC1 | 1.85
5 | O=C(Nc1ccccc1)N(C1=NCCCCS1)c1cccc2ccccc12 | -0.463
6 | CN(CC(=O)Nn1cnnc1)S(=O)(=O)c1ccccc1 | -0.262
7 | CS(=O)(=O)N1CCN(c2ccc(NC(=O)c3cccnc3Cl)cc2)CC1 | 0.393
8 | Cc1ccc(SC(C)C(=O)Nc2ccc(S(=O)(=O)N3CCOCC3)cc2)cc1 (stereo not given) | 6.05 (active)
9 | Cc1ccc(-n2c(C)nnc2SCC(=O)N2CCc3ccccc3C2)cc1 | -0.994
10 | O=C(NNC(=O)c1cc(-c2ccccc2)n(-c2ccccc2)n1)c1cccc([N+](=O)[O-])c1 | 6.49 (active)
11 | Nc1c(S(=O)(=O)c2cccs2)c2nc3ccccc3nc2n1Cc1ccc2c(c1)OCO2 | -0.174
12 | O=C(O)CCCN1C(=O)C2C3CCC(O3)C2C1=O (stereo not given) | -0.35
13 | CCOC(=O)N1CCN(C(=O)c2ccc3c(=O)n(CCC4=CCCCC4)c(=S)[nH]c3c2)CC1 | 0.221
14 | CC1CCC(NC(=O)CC2Oc3ccccc3NC2=O)CC1 (stereo not given) | -0.471
15 | CCOc1ccc(C(F)(F)F)cc1NC(=O)COc1ccc(C(F)(F)F)cc1[N+](=O)[O-] | -0.107
16 | COc1cc2c(=O)n(Cc3ccccc3)c(=O)n(CC(=O)NCCc3ccccc3)c2cc1OC | -0.669
17 | O=C(NNC(=O)C1CCCO1)c1ccc(F)cc1 (stereo not given) | -0.154
18 | Cc1ccc(NC(=S)N/C(=N/S(=O)(=O)c2ccccc2)c2ccccc2)cc1 | 1.36
19 | CC1CCc2nn(CC(=O)NCCN3CCCCC3C)cc2C1 (stereo not given) | 0.216
20 | Cc1ccc2nsnc2c1NC(=S)NC(=O)c1ccco1 | 6.75 (active)
21 | CCCCN(CCCC)C(=O)c1ccccc1NC(=O)CN1C(=O)c2ccccc2C1=O | -0.366
22 | C#CCOC(=O)C(NC(=O)c1ccccc1)=C1CCCCC1 | -0.603

Row | Structure (SMILES) | z-score
23 | CCCc1cc(=O)n2[nH]c(-c3ccc(Br)cc3)cc2n1 | 3.04 (active)
24 | COc1ccc([N+](=O)[O-])cc1NC(=O)C(C)Sc1ccc(C)cc1 (stereo not given) | -0.545
25 | CCOC(=O)Cn1c(=O)oc2cc(S(=O)(=O)NCCc3ccc(C)cc3)ccc21 | -0.171
26 | NC(=O)C1CCCN(S(=O)(=O)c2ccccc2)C1 (stereo not given) | -0.127
27 | CCOc1ccc(C(=O)NCC(=O)OC2CCOC2=O)cc1OCC (stereo not given) | -0.823
28 | Cc1ccc(OCCSc2nnc(-c3ccncc3)n2C)cc1 | -0.157
29 | CC1CCCCN1C/C=C/c1ccccc1[N+](=O)[O-] (stereo not given) | -0.203
30 | Cc1nn(C)c(C)c1CNC(=O)c1nn2c(c1Cl)NC(c1cccs1)CC2C(F)(F)F (stereo not given) | -0.0188
31 | COc1cccc(/C=N/n2c(-c3cccs3)n[nH]c2=S)c1 | 3.25 (active)
32 | CC1(C)NC(=O)N(CCSc2ccc(Cl)cc2)C1=O | -0.257
33 | CSc1nc(C)cc(C)c1S(=O)(=O)c1ccccc1C | -0.374
34 | COc1ccc(CCNC(=S)Nc2ccc(C)cc2C)cc1 | -0.0431
35 | CC1CCC(C(C)C)C(OC(=O)CSc2nc(N)cc(=O)[nH]2)C1 (stereo not given) | -0.124
36 | Cc1ccc(C)c(NC(=S)NNC(=O)c2csc(C)c2C)c1 | 2.09
37 | Cn1c(=O)c2c(nc3sccn32)n(C)c1=O | 3.7 (active)
38 | CCOC(=O)c1c(-c2ccc(OC)cc2)nc2nonc2c1N | 0.0715
39 | CCCC(=O)Nc1ccc(NC(=O)C2CC2)cn1 | 13.2 (active)
40 | O=C(/C=C/c1ccccc1)NC(NC(=S)Nc1cccc(Cl)c1)C(Cl)(Cl)Cl (stereo not given) | 1.36
41 | O=C(O)C1CCCCC1C(=O)Nc1cc(Cl)ccc1Cl (stereo not given) | 2.08
42 | O=C(NC(Nc1nc2ccccc2s1)(C(F)(F)F)C(F)(F)F)c1ccccc1 | -0.124
43 | Cc1ccc(-c2nnn(CC(=O)NC3CC4CCC3C4)n2)cc1 (stereo not given) | 5.1 (active)
44 | OCCCc1nc2n(n1)C(c1ccccc1)C=C(c1ccc(F)cc1)N2 (stereo not given) | -1.33

Row | Structure (SMILES) | z-score
45 | COc1ccc(S(=O)(=O)Cc2ccc(C(=O)NCc3cccnc3)o2)cc1 | -0.0868
46 | CCN(CC)CCCN1C(=O)c2oc3ccccc3c(=O)c2C1c1cc(OC)ccc1OC (stereo not given) | 0.517
47 | CCNC(=S)Nc1nc2c(cc1C(=O)OCC)CCCC2 | 8.73 (active)
48 | COC(=O)c1ccccc1NC(=O)c1ccc(COc2ccc3c(c2)CCC3)cc1 | -0.271
49 | COc1ccc(CNC(=O)COC(=O)CCC2CCCCC2)cc1 | -0.328
50 | COc1cc2[nH]c(=S)nc(NCC3CCCO3)c2cc1OC (stereo not given) | 0.919
51 | NC(=O)c1c(NC(=O)CSc2nc3c(c(C(F)(F)F)n2)CCc2ccccc2-3)sc2c1CCCC2 | -0.123
52 | O=C(NNC(=S)NC1CCCCC1)c1cccc(S(=O)(=O)Nc2ccccc2Cl)c1 | -0.537
53 | CC(C)(C)NC(=O)CN(C(=O)Cn1nnc(-c2ccc(Cl)cc2)n1)C1CCN(Cc2ccccc2)CC1 | -0.128
54 | C=CCC(NC(C)c1ccccc1)c1ccco1 (stereo not given) | 0.174
55 | N=c1sccn1CC(=O)Nc1cc(Cl)ccc1Oc1ccccc1 | 1.02
56 | CCOC(=O)N1CCN(c2cc(=O)n(C3CCCCC3)c(=O)[nH]2)CC1 | 0.0254
57 | Cc1cc(Oc2ccc3ccccc3c2)nc(SCC(=O)c2ccccc2)n1 | -0.14
58 | Cc1ccc(NC(=O)CCSCCC(=O)Nc2ccc(C)c(C)c2)cc1C | -0.0616
59 | O=C(Nc1nc2ccccc2s1)C1CC(=O)N(c2ccc(Br)cc2)C1 (stereo not given) | 0.374
60 | COc1ccc(-c2nnc(NC(=O)c3cc(Cl)ccc3Cl)o2)cc1 | 1.02
61 | CC(C)NC(=S)N/N=C/C1=CCC2CC1C2(C)C (stereo not given) | -0.69
62 | C/C(=N\O)C(C)/[N+]([O-])=C/c1nc(C)c(C)n1O (stereo not given) | 1.53
63 | COCCCNC(=O)C(C#N)c1nc2ccccc2nc1N1CCCC1 (stereo not given) | -0.459
64 | O=C(N1CCOCC1)N1CCN(C(=O)N(c2ccccc2)c2ccccc2)CC1 | -0.217
65 | O=C(COc1cccc(Br)c1)NN=C1c2ccccc2-c2ccccc21 | 0.184
66 | CC(C)NC(=O)/C(=N\O)c1ccccc1 | 0.0549

Row | Structure (SMILES) | z-score
67 | O=C1CC(C(F)(F)C(F)(F)C(F)(F)F)=Nc2ccccc2N1 | 3.4 (active)
68 | CCOC(=O)N1CCC(N2C(=O)c3ccccc3C2Nc2ccccc2)CC1 (stereo not given) | -0.126
69 | CCOc1c(Cl)cc(Cl)cc1CNCCNCCO | 0.738
70 | O=C1[C@@H]2[C@H](C(=O)N1Cc1ccco1)[C@H]1C=C[C@@H]2C1 | -0.0939
71 | CCOC(=O)/C(=C/c1ccc(OC)cc1)NC(=O)c1ccco1 | -0.186
72 | COc1cc(/C=N/NC(=O)c2sc(N)c(C#N)c2C)cc(Br)c1O | -0.544
73 | COc1ccc(/C=N/NC(=S)Nc2ccccc2)cc1COc1ccc(F)cc1F | -0.047
74 | O=C(c1cccs1)N(C(=O)c1cccs1)c1ccc(Br)cn1 | 2.26
75 | CCN(CC)S(=O)(=O)c1ccc(C(=O)NCc2n[nH]c(=S)n2-c2ccccc2OC)cc1 | -0.0139
76 | COc1cccc(CNC(=O)Cn2cc3c(n2)CCCCC3)c1 | -0.00462
77 | COc1ccc(/C(C)=N/NC(=O)c2ccc(CSc3cccc4cccnc34)cc2)cc1OC | -0.51
78 | Cc1[nH]c2ccccc2c1C(=O)COC(=O)C1CC(=O)N(Cc2ccccc2)C1 (stereo not given) | -0.363
79 | COc1ccc(-n2cc(C(=O)O)c3ccccc3c2=O)cc1 | 2.28
80 | CCn1cnc2sc(C(=O)N3CCN(Cc4ccc5c(c4)OCO5)CC3)c(C)c2c1=O | 2.58
81 | Cc1cc(S(=O)(=O)N2CCCC2)ccc1OCC(=O)N1CCOCC1 | 0.0243
82 | CC(=O)NC1(C(F)(F)F)NC(=O)N(C2CCCCC2)C1=O (stereo not given) | -0.137
83 | Cc1[nH]c2ccccc2c1/C=N/NC(=O)c1cc(-c2cccs2)[nH]n1 | -0.101
84 | Cc1ccc(S(=O)(=O)N2CCCCC2)cc1NC(=O)COC(=O)Cc1ccc(Cl)cc1 | -0.0868
85 | O=C(CNC(=S)NC(=O)c1ccco1)c1ccccc1 | 6.42 (active)
86 | O=C(O)C(Cc1c[nH]c2ccccc12)NS(=O)(=O)c1cccc2nsnc12 (stereo not given) | 0.00264
87 | O=c1c2c(nc3cc(-c4ccccc4)[nH]n13)CCC2 | -0.413
88 | Cc1cc(NC(=O)c2ccc3c(c2)C(=O)N(C2CCCCC2)C3=O)no1 | 0.19

Row | Structure (SMILES) | z-score
89 | CCOc1ccc(-n2nnnc2SCC(=O)N2CCOCC2)cc1 | -0.126
90 | O=C(NC1CCCCC1)C(c1ccccc1)N(Cc1ccc2c(c1)OCO2)C(=O)c1cnsn1 (stereo not given) | 2.16
91 | Cc1nc(=S)c2ccccc2[nH]1 | 1.49
92 | N#CC1(Cc2ccc(Cl)cc2)c2ccccc2C=CN1C(=O)c1ccccc1 (stereo not given) | -0.14
93 | CC(C)(C)NC(=O)Cn1nnc(-c2ccc(Cl)cc2)n1 | -0.11
94 | Cc1ccc2c(c1)C(c1ccccc1)N(C(=O)C(C)C)CC(=O)N2 (stereo not given) | -0.0998
95 | Cc1cccc(NC(=O)CN2C(=O)S/C(=C\c3cc(C)n(C)c3C)C2=O)c1 | 0.326
96 | Cc1cccc(Oc2ccccc2NC(=O)c2cnccn2)c1 | -0.109
97 | Cc1cccc(NC(=O)c2cc(Cl)nc3ccccc23)c1 | -0.228
98 | CC1CCc2c(sc(NS(=O)(=O)c3ccccc3)c2C(=O)OC(C)C)C1 (stereo not given) | 8.13 (active)
99 | O=C(NCc1ccc(-c2nc3ccccc3s2)cc1)c1ccco1 | -0.111
100 | Cc1ccc(C)c(OCC(=O)NCCN(C)C)c1 | 0.356
101 | CCN1C(=O)/C(=C\c2ccc3c(c2)OCO3)C(C(=O)OC)=C1C | -0.35
102 | CCOc1ccc(-c2nc(C#N)c(NCc3ccc4c(c3)OCO4)o2)cc1 | 0.406
103 | COCCCn1c(C)nnc1SCC(=O)NCc1ccco1 | -0.305
104 | CCCn1c(=S)[nH]c2cc(C(=O)N3CCN(c4ccccc4OC)CC3)ccc2c1=O | 0.596
105 | Cn1c(=O)c(NCCO)c2c3c(cccc31)C(=O)c1ccccc1-2 | -2.23
106 | Cc1cccc(/C(N)=N/OC(=O)c2ccc(Cl)cc2Cl)c1 | -0.137
107 | COc1ccc(NC(=O)/C(=C/c2ccc3c(c2)OCO3)NC(C)=O)cc1 | -0.031
108 | CCn1c(N)c(C(=O)NCc2ccco2)sc1=S | 4.44 (active)
109 | CCOC(=O)c1c(-c2ccc(OC)cc2)csc1/N=C/N(C)C | -0.193
110 | C/C(=N\NC(=O)c1nonc1N)c1cccs1 | 0.127
